Data as given in PMC4336329 (PLoS ONE, 2015).
Hit rate of the full screen: of about 310,000 compounds, about 14,000 (4.5%) showed an effect of 50% or more. The effect is printed as a negative number. Only a selection was taken, and strong results are over-represented in it overall.

The compounds below were run against human ether-à-go-go-related gene (hERG) potassium channel (human, UniProt Q12809) (assay: primary screen, population patch clamp on CHO cells stably expressing hERG; higher = less effect of the substance).
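Also: peak tail current of the secondary pulse compared with the same well before compound.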

Chain of human ether-à-go-go-related gene (hERG) potassium channel (Q12809 whole entry, looked up): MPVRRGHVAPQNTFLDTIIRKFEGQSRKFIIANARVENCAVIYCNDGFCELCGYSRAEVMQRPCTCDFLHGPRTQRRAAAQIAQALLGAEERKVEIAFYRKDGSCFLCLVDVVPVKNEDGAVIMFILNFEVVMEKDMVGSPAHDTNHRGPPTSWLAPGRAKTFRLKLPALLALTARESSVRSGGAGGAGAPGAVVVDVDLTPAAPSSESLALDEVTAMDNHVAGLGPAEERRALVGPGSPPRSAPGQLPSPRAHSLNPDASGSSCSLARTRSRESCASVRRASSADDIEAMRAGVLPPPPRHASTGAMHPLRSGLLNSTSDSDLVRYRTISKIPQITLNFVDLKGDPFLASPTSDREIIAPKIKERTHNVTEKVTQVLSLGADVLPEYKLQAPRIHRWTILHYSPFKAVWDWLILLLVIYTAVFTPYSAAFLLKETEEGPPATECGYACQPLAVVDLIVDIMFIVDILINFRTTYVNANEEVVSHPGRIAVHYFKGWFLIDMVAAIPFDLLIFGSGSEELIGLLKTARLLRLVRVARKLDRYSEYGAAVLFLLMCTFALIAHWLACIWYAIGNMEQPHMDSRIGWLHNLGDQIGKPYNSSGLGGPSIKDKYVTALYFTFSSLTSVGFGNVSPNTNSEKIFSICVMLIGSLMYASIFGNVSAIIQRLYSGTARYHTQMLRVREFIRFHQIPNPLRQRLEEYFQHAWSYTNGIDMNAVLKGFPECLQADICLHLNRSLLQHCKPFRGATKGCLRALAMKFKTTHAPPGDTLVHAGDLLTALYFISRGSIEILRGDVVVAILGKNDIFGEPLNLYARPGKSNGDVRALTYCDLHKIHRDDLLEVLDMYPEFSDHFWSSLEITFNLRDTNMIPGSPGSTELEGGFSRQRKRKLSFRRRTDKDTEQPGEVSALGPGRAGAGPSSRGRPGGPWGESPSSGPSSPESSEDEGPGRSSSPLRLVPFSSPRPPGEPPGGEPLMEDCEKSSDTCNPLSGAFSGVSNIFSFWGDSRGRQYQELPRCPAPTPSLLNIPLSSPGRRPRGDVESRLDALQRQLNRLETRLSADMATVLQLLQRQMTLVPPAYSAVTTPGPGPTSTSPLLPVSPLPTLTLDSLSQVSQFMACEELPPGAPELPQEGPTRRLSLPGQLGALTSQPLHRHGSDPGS

Row | SMILES | hERG current change (%, negative = inhibition) at 10uM [%]
1 | COc1cc(NC(=O)CN2CCN(CC(=O)Nc3ccccc3OC)CC2)cc(OC)c1 | 0.0651
2 | Cc1ccc(Nc2nc(N)c([N+](=O)[O-])c(N3CCC(C)CC3)n2)cc1C | 7.13
3 | O=C(CS(=O)(=O)c1ccccc1)N1CCN(c2ccccc2)CC1 | 2.36
4 | Cc1ccc2oc(C(=O)N3CCC(N4CCSCC4)CC3)c(C)c2c1 | -30.6
5 | Cc1nccc2c1[nH]c1ccccc12 | 2.16
6 | N#Cc1nc(Cc2cccc3ccccc23)oc1NCCN1CCOCC1 | -20.3
7 | O=C(NCCc1ccccc1)C1CCC(=O)N(Cc2cccc(C(F)(F)F)c2)C1 (stereo not drawn) | -14.2
8 | C=CCN1C(=O)/C(=C/c2ccc(Br)s2)C(=O)NC1=S | 6.73
9 | CCN(CC)CCCOC(=O)C(OC(C)C)(c1ccccc1)c1ccccc1.Cl | -31.9
10 | O=C1CCC(C(=O)N2CCN(c3ccccc3Cl)CC2)CN1CC1CCCCC1 (stereo not drawn) | -72.2
11 | COc1cccc(/C=N/NC(=O)c2[nH]c(C)c(C(=O)N/N=C/c3cccc(OC)c3O)c2C)c1O | 11.7
12 | O=C(c1ccco1)c1cn(Cc2ccccc2)c2ccccc12 | -6.75
13 | CCOC(=O)C1Sc2[nH]c(=O)sc2C(c2ccc(Cl)cc2)C1C(=O)OCC (stereo not drawn) | -1.1
14 | COCCn1c(SCC(=O)Nc2cc(C(C)(C)C)nn2-c2ccccc2)nnc1-c1ccncc1 | -60
15 | O=C(CN1CCOCC1)Nc1ccc(NC(=O)c2ccccc2F)cc1 | 10.7
16 | COC(=O)c1ccccc1N1CCS(=O)(=O)CC1 | 18.3
17 | O=C(NCCCN1CCCC1=O)c1csc2ccccc12 | -28.2
18 | Fc1ccc(-c2nnc3ccc(N4CCCC4)nn23)cc1 | 5.51
19 | CN1CCN(c2ccc(S(=O)(=O)N3CCCCC3)cc2NC(=O)COc2ccc(F)cc2)CC1 | -75.2
20 | Cc1ccc(N2CC(C(=O)Nc3nccs3)CC2=O)cc1 (stereo not drawn) | -5.15
21 | CC(=O)c1ccc2c(c1)C1C(Cl)C(Sc3ccccc3[N+](=O)[O-])CC1C(c1ccccc1)N2 (stereo not drawn) | 15.1

Row | SMILES | hERG current change (%, negative = inhibition) at 10uM [%]
22 | O=C(O)/C=C\C(=O)O.c1ccc(C(OCCN2CCN(c3ncccn3)CC2)c2ccccc2)cc1 | -65.9
23 | COCCNC(=O)CCn1nc(-c2ccc(C)cc2)ccc1=O | -34.4
24 | CCCc1cc(=O)oc2cc(C)cc(OC(C)C(=O)NCc3cccnc3)c12 (stereo not drawn) | -47.3
25 | O=C(Oc1ccc(-c2nnco2)cc1)N1CCOCC1 | 1.23
26 | O=C(COc1cc(Cl)ccc1Cl)Nc1ccc2[nH]c(=O)[nH]c2c1 | 12.8
27 | CCN(CC)CCCNC(=O)c1ccc(OCC(=O)Nc2ccccc2C(F)(F)F)c(OC)c1 | -70.5
28 | COc1cc(OC)cc(C(=O)NCc2cc(C)nc3ccccc23)c1 | -2.16
29 | CCOc1ccc(CNC(=O)C2CCN(c3nn4c(=O)cc(C)nc4s3)CC2)cc1 | -45.8
30 | CC(Nc1ccc(Cl)cc1)C(=O)NN (stereo not drawn) | -5.86
31 | Cc1cccn2c(=O)c3cc(C#N)c(=NC(=O)c4ccncc4)n(CCCOC(C)C)c3nc12 | -85.1
32 | CCOc1ccc2nc(N3CCCC(C(=O)NCCCN4C(C)CCCC4C)C3)sc2c1 (stereo not drawn) | -54.7
33 | O=C(c1ccc2ccccc2c1)N1CCCC1 | 19.2
34 | COc1cccc(NC(=O)C(NCC(C)(C)CN(C)C)c2ccccc2)c1.O=C(O)C(=O)O (stereo not drawn) | -48.4
35 | O=C1CC(c2ccccc2)CN1C(=O)c1cncc(Br)c1 (stereo not drawn) | 5.75
36 | Cc1ccc(S(=O)(=O)C2(C(=O)N3CCCCCC3)CC2)cc1 | -11.6
37 | CCOC(=O)c1oc2ccccc2c1NC(=O)c1ccccc1OC | 16.6
38 | CCCOc1ccccc1-c1nc2c([nH]1)c(=O)[nH]c(=O)n2C | 8.5
39 | COc1ccc2sc(C)nc2c1NC(C)=O | 9.21
40 | CCn1c(=O)c2c(nc3n2CCCN3CCc2ccccc2)n(C)c1=O | -21.2
41 | CC(=O)Nc1cc(C(=O)NCc2ccco2)ccc1Sc1ccc(C)cc1 | -17.8
42 | COCC(=O)Nc1cccc(-c2ccc3nncn3n2)c1 | 9.97
